aSyn UTR act: Activators working through SNCA 5'UTR binding (MLPCN); alpha-synuclein 5'UTR reporter, activators screen; actives 7.1% (n = 300,000); activity score, % (tested at 7.5 µM), hits read low; in the data active means activity score below about -60%
* hit, by the source's call. Not all results are given here.

SMILES | aSyn UTR act
Cc1ccc(CNC(=O)Nc2ccc(C)cc2)cc1 | -75.2*
O=C1CCCc2c1sc1nc3n(c(=O)c21)CCCCC3 | -106.8*
COc1ccc(NC(=O)c2oc3ccccc3c2NC(=O)c2ccc3c(c2)OCO3)cc1 | -68.3*
CCCCCc1ccc(-c2cn(Cc3ccc(C(=O)c4ccccc4)cc3)nn2)cc1 | -138.1*
COc1ccc(-c2csc(NC(=O)CSc3nc(SC)ns3)n2)cc1 | -102.1*
O=C(Oc1oc(-c2ccco2)nc1C=Nc1ccc(Cl)cc1)c1ccco1 | -170.2*
Cc1ccc(C(=O)Cc2cc3ccccc3oc2=O)c(C)c1 | -129.8*
Cc1ccccc1/C=N/Nc1ncnc2nc[nH]c12 | -71.2*
Cc1cc(C)nc(N/N=C/c2ccccc2OCc2ccc(Br)cc2)n1 | -143.7*
CCc1ccc(CNc2ccc3c(c2)ncn3CC)cc1 | -176.8*
Cc1ccc(C(=O)Cn2nnc3ccccc32)cc1C | -90.4*
CN(C)c1ccc(N=Cc2nc(-c3ccccc3)oc2OC(=O)c2ccccc2)cc1 | -115.4*
C(=N\Nc1nc2ccccc2[nH]1)/c1ccc2c(c1)OCO2 | -221.7*
CC(=O)Nc1ccc(Nc2nc(-c3sc(C)nc3C)cs2)cc1 | -77.2*
COc1ccc(OCCN2C(=O)c3cccc(N)c3C2=O)cc1 | -97.7*
CCCC(=O)N1CCN(c2nc3ccc(CC)cc3s2)CC1 | -115.6*
O=C(Nc1nccs1)c1ccc(COc2c(F)c(F)cc(F)c2F)cc1 | -107.3*
COc1ccc(OCc2cc(C(=O)NCc3nc(C)cs3)no2)c(Cl)c1 | -93.7*
C/C(=N\Nc1nc(Cl)c(Cl)cc1Cl)c1ccc(S(=O)(=O)NCc2ccco2)cc1 | -63.8*
Cc1nc2ccccc2n1CCCOc1ccccc1 | -89.2*
CCNC(=O)O/N=C(\C)c1sc(-c2ccccc2)nc1C | -134.5*
CC(C(Sc1ccccc1N)c1ccccc1)[N+](=O)[O-] (stereo not given) | -82.8*
O=C(NC1CCCCC1)c1ccc2c(c1)OCO2 | -93.3*
CC(=O)CSc1ncnc2c1cnn2-c1ccccc1 | -157.2*
CSc1ccc(NC(=O)Nc2cccn(Cc3ccccc3F)c2=O)cc1 | -76.1*
SMILES | aSyn UTR act
Cc1nnc(NC(=O)c2ccc(S(=O)(=O)C(F)F)cc2)s1 | -78.4*
O=C(Nc1ccccn1)C(=O)Nc1ccccn1 | -95.2*
O=C(OCC(=O)c1c[nH]c2ccccc12)c1ccco1 | -102.2*
COC(=O)c1sc(NC(=O)c2ccoc2C)nc1C | -136.1*
O=C(/C=C(/c1ccc(Cl)cc1)n1cncn1)c1ccccc1 | -62.3*
C=CCNc1nc(Nc2ccccc2F)nc(OCC)n1 | -122.2*
N/C(=N\OC(=O)c1ccc2ccccc2c1)c1ccccn1 | 95.5
COc1ccc(OCc2cc(C(=O)N3C[C@H]4CC[C@H]3C4)no2)c(Cl)c1 | -81.7*
COc1ccccc1N1CCN(/N=C\c2ccccc2)CC1 | -102.7*
S=C(c1ccc(-c2cccc(Cl)c2)o1)N1CCOCC1 | -144.3*
Cc1ccc(C(=O)Nc2ccc(S(=O)(=O)NCc3ccco3)cc2)cc1 | -92.2*
CCCNC(=O)COCc1cc(-c2ccc3c(c2)OCO3)on1 | -65.7*
O=c1c2c3c(sc2nc2n1CCCCC2)CCCC3 | -123.9*
Cc1noc(C)c1-c1nnc(-c2ccc(C(F)(F)F)cc2)o1 | -65.6*
O=C(Nc1nccs1)C(Br)C(Br)c1ccccc1 (stereo not given) | -75.1*
Nc1nc(Cl)nc2c1ncn2[C@H]1C[C@H](O)[C@@H](CO)O1 | 83.6
CC(C)=C(NC(=O)c1ccccc1)C(=O)N/N=C/c1ccc(O)cc1 | -127.8*
O=C1c2ccccc2-c2nc3ccccc3cc21 | -114.2*
COc1ccc(C(=O)Nc2ccc3cn[nH]c3c2)c(OC)c1 | -98.6*
CCCC(=O)N(C)c1nnc(-c2ccc(OC)cc2)s1 | -128.5*
CCOC(=O)N1CCN(C(=O)c2cc(COc3cccc(C(F)(F)F)c3)on2)CC1 | -92.1*
O=C(CSc1nc2ccccc2[nH]1)Nc1nc(-c2cccc(Br)c2)cs1 | -85.3*
CCn1c(C)c(C)c2cc(C(=O)Nc3cccc(Cl)c3)ccc21 | -117.4*
COc1ccc2oc(=N)c(C(=O)Nc3ccc(C)cc3)cc2c1 | -101.4*
Oc1ccc(CNc2ccccc2F)c2cccnc12 | 86.7
SMILES | aSyn UTR act
Cc1cc(C(=O)O/N=C(\N)c2ccncc2)ccc1[N+](=O)[O-] | -124.1*
O=c1/c(=C\c2cccnc2)sc2nc3ccccc3n12 | -107.3*
CN(c1ccc(C(=O)Nc2nccs2)cc1)S(=O)(=O)c1ccccc1 | -103.8*
O=C(CSc1ccc(-c2ccccc2)nn1)Nc1ccc2c(c1)OCCO2 | -148.2*
Cc1nc(-c2cc(-c3ccc(Cl)cc3)no2)cs1 | -137.0*
C=C[C@@]1(C)CC(=O)[C@]2(O)[C@@]3(C)[C@@H](O)CCC(C)(C)[C@@H]3[C@H](O)[C@H](OC(C)=O)[C@@]2(C)O1 | 72.3
Cc1cc(C)cc(C(=O)N2CC(=O)Nc3ccccc32)c1 | 110.1
CC(=O)NC(c1cccc([N+](=O)[O-])c1)c1ccc2cccnc2c1O (stereo not given) | 122.6
O=C(Nc1ccccc1)Nc1ccc(Br)c(Cl)c1 | -126.0*
Cc1ccc2nc(NC(=O)c3ccccn3)sc2c1 | 111.4
CCOC(=O)c1ccc(N/C=C/C(=O)c2ccccc2)cc1 | -188.3*
O=C(NCCc1ccc(O)cc1)c1ccc(Cl)cc1 | -121.3*
COc1ccc(C2CC2/C(=N/OC(=O)c2cccs2)c2ccccc2)cc1 (stereo not given) | -152.6*
CC1Cc2cc(/C=C3/SC(=S)N(C)C3=O)ccc2O1 (stereo not given) | -86.0*
COc1ccc2nc(/C=N/NC(=O)CCCCCNC(=O)OC(C)(C)C)ccc2c1 | -69.7*
Cc1ccn2cc(-c3cccc(NS(C)(=O)=O)c3)nc2c1 | -150.4*
CCOc1ccc(-n2c(SCC(=O)Nc3ccc(Br)cc3)nc3n[nH]c(C)c3c2=N)cc1 | 81.5
Cc1ccc(/C=N\NC(=O)c2ccc3c(c2)OCO3)o1 | -80.6*
Cc1ccc2nsnc2c1NC(=O)CCl | -82.3*
COc1cc(C(=O)Nc2ccc(C)cc2)c2ccccc2n1 | 81.5
Cn1c(CNc2nc3ccccc3n2C)nc2ccccc21 | -81.4*
CC(/C=N/NC(=O)c1cccs1)=C\c1ccccc1 | -99.2*
O=C(NCc1ccccn1)Nc1ccc(Cl)cc1Cl | -97.0*
COc1ccc(CCNC(=O)c2coc(=O)c(Br)c2)cc1 | -62.9*
Oc1ccc(N=C/C=C/c2cccc(Br)c2)cc1-c1nc2ccccc2s1 | -98.5*
SMILES | aSyn UTR act
O=C(C#Cc1ccccc1)Nc1ccc(F)cc1 | -195.0*
CN(N=Nc1cccc([N+](=O)[O-])c1)c1ccccc1 | -107.5*
CCOC(=O)N/N=C(\C)c1cccs1 | -67.2*
CC(C)CC(=O)Nc1ccc(-c2nnn(CC(=O)NCc3ccco3)n2)cc1 | -102.3*
CCOC(=O)c1sc(NC(=O)c2ccccc2)cc1C | -180.8*
O=[N+]([O-])c1cccc(-c2csc(N/N=C/c3cccc(O)c3)n2)c1 | -216.1*
Nc1c(C(=O)NCc2ccccc2)sc2nc(N3CCOCC3)c3c(c12)CCCC3 | 64.6
O=C(Nc1ccc(N2CCCC2)cc1)C(Cl)c1ccccc1 (stereo not given) | -107.8*
O=C(NC1CCOC1)c1cc(COc2cccc(C(F)(F)F)c2)on1 (stereo not given) | -67.3*
O=C(C1CC(c2ccccc2O)=NO1)N1CCCCC1 (stereo not given) | -112.1*
O=C(CSc1ccc(F)cc1)Nc1ccc(Br)cc1 | -148.8*
Cc1ccc(OCc2ccc(-c3ccccc3)cc2)c([N+](=O)[O-])n1 | -83.6*

Screening results (PubChem)
